Bioassay records deposited in PubChem BioAssay by National Center for Advancing Translational Sciences (NCATS).
Compounds with a hit are over-represented: about 6.5% of the library has one in this group of screens.
VACV mCherry inh: inhibitors of vaccinia virus infection (mCherry reporter signal). Vaccinia virus mCherry reporter infection, fluorescence. Potency, µM (titrated, usually from 36.5 µM), actives largely listed as inhibitors. 310,000 tested, 0.63% active; calls by dose curve; tested in A549 cells; also: nearly all actives have a fitted effect of over 35% in size
FMDV inh: foot and mouth disease virus antiviral activity. Potency, µM (doses to about 57.9 µM), actives largely listed as inhibitors. FMDV antiviral cell-based qHTS. 410,000 tested, 1.2% active; calls by dose curve; tested in HEK293T cells; also: read-out not given here; nearly all actives have a fitted effect of over 45% in size
Marburg entry inh: blocks Marburg virus binding to or entry into cells | AID 540276 | Marburg virus pseudotyped entry inhibition, cell reporter | Potency, µM (highest dose often 37.8 µM), hits mostly inhibitors | 300,000 tested, 1.8% active; calls by dose curve; tested in HEK293 cells
VACV Venus inh: inhibitors of vaccinia virus (Venus reporter); Vaccinia virus Venus reporter expression, fluorescence; 330,000 tested, 0.46% active; Potency, µM (top dose mostly 36.5 µM), usual class: inhibitors; calls by dose curve; tested in A549 cells; also: nearly all actives have a fitted effect of over 30% in size
LASV entry inh: blocks Lassa virus binding to or entry into cells | Potency, µM (series often up to 37.9 µM), hits mostly inhibitors | 300,000 tested, 1.2% active | AID 540256 | Lassa virus pseudotype entry inhibition, cell reporter; calls by dose curve; tested in HEK293 cells; also: nearly all actives have a fitted effect of over 50% in size
HCMV antiviral: inhibitors of human cytomegalovirus; HFF cells, HCMV-luciferase reporter, 72 h; hits give low values; activity change, negative = inhibition, % at 57.5 µM; 410,000 tested, 4.5% active; AID 1259415; in the data active = activity change below about -60%; inconclusive = no clear call, values can overlap the other calls; inactive = above about -39%
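Compounds were evaluated in HFFs infected with an HCMV luciferase reporter virus (MOI 1 PFU/cell). Luciferase in lysates collected 72 h post infection served as the replication measure.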
Numbers stand for hits; – = inactive; ? = inconclusive; · = not tested or not shown; [ ] = remark or other dose.

SMILES | VACV mCherry inh | FMDV inh | Marburg entry inh | VACV Venus inh | LASV entry inh | HCMV antiviral
Cc1ccc(Cl)cc1-n1ncc2c(NC3CCCCC3)ncnc21 | – | ? | · | – | ? | -78
CC(=O)c1ccc(N2CCN(C(=O)C3CCN(S(=O)(=O)c4c(C)noc4/C=C/c4ccccc4F)CC3)CC2)cc1 | –[7.34 µM] | – | · | –[7.34 µM] | – | –
COc1c(Cl)c(=O)oc2ccc(Cl)cc12 | – | – | · | – | · | –
CO[C@H]1[C@H](NC(=O)c2cccs2)c2ccccc2C12CCN(Cc1cccn1-c1cccnc1)CC2 | – | – | · | – | · | ·
CCC(C(=O)Nc1ccc(C(=O)OC)cc1)n1c(=O)c(-c2ccccc2NC(C)=O)nc2ccccc21 (configuration not stated) | – | – | – | – | – | –
COc1ccccc1NC(=O)CSc1nc2ccccc2c2nc(-c3ccccc3)nn12 | – | – | · | – | – | –
O=C1NC(=O)N(c2ccc(Cl)cc2)C(=O)/C1=C\c1ccc(Sc2nc3ccccc3[nH]2)o1 | – | – | ? | – | ? | –
N#Cc1ccc(-c2cccs2)nc1SCc1ccc(Cl)cc1Cl | – | – | – | – | ? | –
COC(=O)CSc1nnc(CNc2nc(-c3ccccc3)cs2)n1C | – | – | ? | – | – | –
CCOC(=O)C1CCCCN1Cc1nc(N2CCN(C(C)=O)CC2)c2ccccc2n1 (configuration not stated) | – | – | · | – | · | ·
COc1cc2c(cc1C(F)(F)F)N(C(=O)Nc1cc(F)cc(-c3cccnc3)c1)CC2 | – | – | 1.26µM | – | · | ·
CCCOCc1ccc(O)c2ncccc12 | ? | – | ? | ? | ? | -103.7
O=C(CSc1nc2ncccc2[nH]1)c1cccc([N+](=O)[O-])c1 | ? | – | ? | – | – | -66
CCOc1ccc(CCN2C(=S)N([C@@H](Cc3ccc(O)cc3)CN3CCC[C@@H]3CN3C(=S)NC[C@@H]3CC(C)C)C[C@@H]2Cc2ccc(O)cc2)cc1 | ? | – | · | ? | · | -63
CCOC(=O)/C(=C/C=C1\Sc2cc(C)c(C)cc2N1CC)C(C)=O | – | ? | ? | – | ? | -69
O=C(Nc1cccc(NC(=O)c2ccccc2Cl)c1)c1cccs1 | – | – | – | – | – | -81.5
CCOC(=O)c1c(NC(=S)N2CCOCC2)sc2c1CCN(C(=O)OCC)C2 | ? | ? | ? | – | – | -108.6
CC1(C)CC(=O)C(C(C2=C(O)CC(C)(C)CC2=O)c2ccc(Br)s2)C(=O)C1 (configuration not stated) | – | 5.6µM | ? | – | 13µM | –
COc1ccc(S(=O)(=O)N(CC(=O)NCCc2ccccc2)c2ccc(Cl)cc2)cc1 | – | – | – | – | – | –
COc1cccc(C(=O)NC(=S)Nc2ccc(N3CCCC3)cc2)c1 | · | ? | – | – | ? | –
CC(C)Oc1ccc(Nc2cc3c(cn2)cc(-c2cnn(C)c2)n3C)cc1 | · | · | · | · | · | –
CC#C[C@H](C)[C@@H](OCOC)[C@H](C[C@H](C)Cc1cc(Br)cc(OCc2ccccc2)c1OC)OC | · | · | – | · | · | ·
COc1ccccc1N1CCN(C(=O)c2cc3c(=O)n(Cc4ccco4)ccc3nc2C)CC1 | – | – | · | – | – | –
COc1ccc(C)cc1Nc1n[n+](-c2ccccc2)c(-c2c(Cl)cccc2Cl)s1 | ? | – | · | 10µM | · | -100
Cc1ccccc1CN1CCN(c2ccc(S(=O)(=O)N3CCCC3)cn2)CC1 | – | ? | ? | – | ? | -64
SMILES | VACV mCherry inh | FMDV inh | Marburg entry inh | VACV Venus inh | LASV entry inh | HCMV antiviral
Cc1ccc(S(=O)(=O)Nc2ccc3c(c2)c(C(=O)OC(C)C)c(C)n3S(=O)(=O)c2ccc(C)cc2)cc1 | – | – | ? | – | ? | –
Cc1sc2nc(C3CC3)nc(N3CCN(C(=O)c4ccc(F)cc4)CC3)c2c1C | – | – | ? | – | ? | -81
CCc1nnc(NC(=O)CCc2ccc(C)o2)s1 | · | – | – | · | – | –
C(#Cc1ccccc1)C[N+]1(CC#Cc2cccc3ccccc23)CCCC1 | · | ? | – | · | ? | -100.4
Clc1ccc(OCCCCCN2CCCC2)c(Br)c1 | – | – | ? | – | ? | ?
C=C(C)COc1ccc(-c2[nH]ncc2-c2ccc(OC)c(OC)c2)c(O)c1 | · | ? | 1.6µM | 10µM | 1.3µM | ?
O=C(O)C1CCCN(S(=O)(=O)c2ccc(Br)s2)C1 (configuration not stated) | – | – | – | – | – | -62.1
